About 83,000 compounds went through this panel and 20% of them were active in at least one assay; those are over-represented in the sample as a whole.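 Plates (96-well) were seeded with cells, treated with compound at one concentration, and incubated for 48 hours before percent growth was determined.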 Values without a mark were called inactive. The source made the active and inactive calls. The calls were made as follows: active = growth percent below 10; inactive = the rest.

One experiment has as its system SR leukemia. Description: NCI-60 one-dose screen, 48 h (100 = growth as untreated, 0 = no growth, -100 = all killed). Particulars: 10 µM unless noted.
Consider `NS(=O)(=O)c1ccc(Nc2nc(Nc3ccccc3)nc(-n3nc(-c4ccccc4)cc3-c3ccccc3)n2)cc1`, for which the growth was 0.684% (active).

In the case of `C#Cc1nc(C2=C(C)C(O)/C(=N/O)C2)cs1` (configuration not stated), the growth is -32.8% (active).

For the compound `Cc1ccc2c(n1)C(=O)C(Cl)=C(Nc1cccc(C(C)C)c1)C2=O`, the growth is 24%.

Regarding `CN1CCc2c(sc3ncnc(N/N=C/c4ccc(Cl)c(Cl)c4)c23)C1`, the growth was -22.8% (active).

On to `O=C(CSc1nnc(-c2ccc3nc(-c4ccc(Cl)cc4)[nH]c3c2)o1)Nc1ccc(C(=O)/C=C/c2ccc(Cl)cc2)cc1`, for which the growth was 49.7%.

Take `O=C(N/N=C/c1ccc(Br)s1)c1[nH]c2ccc(Br)cc2c1-c1ccccc1`: the growth is 10.1%.

Consider `C#Cc1nc(C2=C(C)C(O)CC2)cs1` (configuration not stated), for which the growth is 78.7%.

With `O=C(N/N=C/c1ccc[nH]1)c1[nH]c2ccc(Br)cc2c1-c1ccccc1`, the growth is 1.89% (active).

With `COc1ccc(/C=N/NC(=O)c2[nH]c3ccc(Br)cc3c2-c2ccccc2)s1`, the growth was 5.56% (active).

Turning to `C/C(=N\NC(N)=O)c1c(O)sc(=O)[nH]c1=O`, the growth is 114%.

As to `C#Cc1nc(C2=C(C)C(=O)/C(=N/OC(C)=O)C2)cs1`, the growth was 13.4%.

Regarding `Cn1ccnc1C(=O)/C=C/c1ccc(NC(=O)Nc2ccccc2)cc1`, the growth is -3.08% (active).

Take `COc1cc(/C=C/C(=O)c2cc(OC)c(OC)c(OC)c2)ccc1OCc1ccccc1`: the growth was 6.67% (active).

On to `CC(O)C(NC(=O)C1CCCN1C(=O)CNC(=O)C1CC(=O)NCC(=O)NC(Cc2c[nH]c3ccccc23)C(=O)NC(Cc2ccc(O)cc2)C(=O)NCC(=O)NC(CO)C(=O)NC(CCC(N)=O)C(=O)NC(Cc2c[nH]c3ccccc23)C(=O)N1)C(=O)NCC(=O)NC(CCC(N)=O)C(=O)NC(CCCNC(=N)N)C(=O)NC(CC(=O)O)C(=O)O` (configuration not stated), for which the growth is 94.5%.

As to `COc1cc(/C=C/C(=O)c2cc(OC)c(OC)c(OC)c2)ccc1OCc1ccc(F)cc1`, the growth is 16.3%.

With `O=C(N/N=C/c1ccc([N+](=O)[O-])s1)c1[nH]c2ccc(Br)cc2c1-c1ccccc1`, the growth was 7.33% (active).

On to `N#Cc1c(-c2ccc(Cl)cc2)nc2c(-c3ccccc3)c(Nc3ccccc3)nn2c1N`, for which the growth is 36.9%.

Take `O=C(Oc1ccc2ccc(=O)oc2c1)c1ccc(Cl)cc1`: the growth was 96.6%.

Turning to `C#Cc1nc(C2=C(C)C(OC(=O)CCC(=O)O)CC2)cs1` (configuration not stated), the growth is 64.1%.

Take `C#Cc1nc(C2=C(C)C(=N\O)/C(=N/O)C2)cs1`: the growth is 54.4%.

With `O=C(N/N=C/c1ccco1)c1[nH]c2ccc(Br)cc2c1-c1ccccc1`, the growth was 11.2%.

Regarding `COC(=O)C(Cc1ccccc1)NS(=O)(=O)/N=C1\NC(=O)NC1=C(Cl)Cl` (configuration not stated), the growth is 82.9%.

On to `N#Cc1ccc(/C=N/NC(=O)c2[nH]c3ccc(Br)cc3c2-c2ccccc2)s1`, for which the growth was 7.7% (active).

Turning to `CCOc1ccc2nc(NC(=O)c3ccc(C(F)(F)F)cc3)sc2c1`, the growth was 89.5%.

A further experiment concerns RPMI-8226 leukemia. The description is as above. Conditions: 10 µM unless noted.
In the case of `Cn1ccnc1C(=O)/C=C/c1ccc(NC(=O)Nc2ccc(Cl)cc2)cc1`, the growth is 63.2%.

Consider `C#Cc1nc(C2=C(C)/C(=N/OCc3ccccc3)CC2)cs1`, for which the growth is -44.1% (active).

As for `COc1ccc(-n2c(SCC(=O)Nc3ccc(-c4nc5ccccc5[nH]4)cc3)nc3ccccc3c2=O)cc1`, the growth was -21.2% (active).

For the compound `COc1cc(OC)c(S(=O)(=O)NNC(=O)c2ccncc2)cc1C(=O)/C=C/c1ccc(C)cc1`, the growth was 20.3%.

Turning to `COC(=O)C(C)NS(=O)(=O)/N=C1\NC(=O)NC1=C(Cl)Cl` (configuration not stated), the growth is 104%.

On to `COc1ccc(C(=O)/C=C/c2ccc(Oc3nc(NCCO)nc(N4CCOCC4)n3)c(OC)c2)cc1`, for which the growth is 9.42% (active).

`NS(=O)(=O)c1cccc(Nc2nc(SCC(=O)c3ccc(Br)cc3)nc3ccccc23)c1`: the growth is 46.1%.

In the case of `O=C(N/N=C/c1ccc([N+](=O)[O-])o1)c1[nH]c2ccc(Br)cc2c1-c1ccccc1`, the growth is 0.483% (active).

As to `O=C(N/N=C/c1cccs1)c1[nH]c2ccc(Br)cc2c1-c1ccccc1`, the growth is 3.64% (active).

For `COc1cc2cc(Oc3ccc(NC(=O)c4cccc(C(F)(F)F)c4)cc3)c(C)nc2cc1OCCN1CCCCC1`, the growth was -10.4% (active).

Take `Cc1sc2c(c1C)c(=O)nc1c(-c3nc(-c4ccc(F)cc4)no3)n[nH]n12`: the growth is 108%.

Regarding `N#Cc1nc(-c2ccccc2)oc1N1CC[C@@H](CO)C1`, the growth was 99.5%.

Regarding `Cn1ccnc1C(=O)/C=C/c1ccc(NC(=O)Nc2ccc(F)cc2)cc1`, the growth is 13.2%.

Consider `COc1ccc(NC2=C(Cl)C(=O)C(C)=C(C)C2=O)cc1OC`, for which the growth was 88.7%.

With `NS(=O)(=O)c1ccc(Nc2nc(Nc3ccccc3)nc(-n3nc(-c4ccccc4)cc3-c3ccccc3)n2)cc1`, the growth is 6.63% (active).

For the compound `C#Cc1nc(C2=C(C)C(O)/C(=N/O)C2)cs1` (configuration not stated), the growth was -15.4% (active).

Take `Cc1ccc2c(n1)C(=O)C(Cl)=C(Nc1cccc(C(C)C)c1)C2=O`: the growth was 2.88% (active).

Turning to `CN1CCc2c(sc3ncnc(N/N=C/c4ccc(Cl)c(Cl)c4)c23)C1`, the growth was 41.4%.

On to `O=C(CSc1nnc(-c2ccc3nc(-c4ccc(Cl)cc4)[nH]c3c2)o1)Nc1ccc(C(=O)/C=C/c2ccc(Cl)cc2)cc1`, for which the growth was 4.95% (active).

In the case of `O=C(N/N=C/c1ccc(Br)s1)c1[nH]c2ccc(Br)cc2c1-c1ccccc1`, the growth is 5.48% (active).

For the compound `C#Cc1nc(C2=C(C)C(O)CC2)cs1` (configuration not stated), the growth is 97.4%.

Turning to `O=C(N/N=C/c1ccc[nH]1)c1[nH]c2ccc(Br)cc2c1-c1ccccc1`, the growth was -1.05% (active).

Regarding `COc1ccc(/C=N/NC(=O)c2[nH]c3ccc(Br)cc3c2-c2ccccc2)s1`, the growth is 7.49% (active).

As for `C/C(=N\NC(N)=O)c1c(O)sc(=O)[nH]c1=O`, the growth is 102%.

On to `C#Cc1nc(C2=C(C)C(=O)/C(=N/OC(C)=O)C2)cs1`, for which the growth was 32.3%.

Consider `Cn1ccnc1C(=O)/C=C/c1ccc(NC(=O)Nc2ccccc2)cc1`, for which the growth was 8.95% (active).

As for `COc1cc(/C=C/C(=O)c2cc(OC)c(OC)c(OC)c2)ccc1OCc1ccccc1`, the growth is -12.4% (active).

As for `CC(O)C(NC(=O)C1CCCN1C(=O)CNC(=O)C1CC(=O)NCC(=O)NC(Cc2c[nH]c3ccccc23)C(=O)NC(Cc2ccc(O)cc2)C(=O)NCC(=O)NC(CO)C(=O)NC(CCC(N)=O)C(=O)NC(Cc2c[nH]c3ccccc23)C(=O)N1)C(=O)NCC(=O)NC(CCC(N)=O)C(=O)NC(CCCNC(=N)N)C(=O)NC(CC(=O)O)C(=O)O` (configuration not stated), the growth is 83.5%.

With `COc1cc(/C=C/C(=O)c2cc(OC)c(OC)c(OC)c2)ccc1OCc1ccc(F)cc1`, the growth was -16.1% (active).

As for `O=C(N/N=C/c1ccc([N+](=O)[O-])s1)c1[nH]c2ccc(Br)cc2c1-c1ccccc1`, the growth was 0.935% (active).

In the case of `N#Cc1c(-c2ccc(Cl)cc2)nc2c(-c3ccccc3)c(Nc3ccccc3)nn2c1N`, the growth is 54.1%.

Regarding `O=C(Oc1ccc2ccc(=O)oc2c1)c1ccc(Cl)cc1`, the growth was 109%.

In the case of `C#Cc1nc(C2=C(C)C(OC(=O)CCC(=O)O)CC2)cs1` (configuration not stated), the growth was 102%.

With `C#Cc1nc(C2=C(C)C(=N\O)/C(=N/O)C2)cs1`, the growth is 72.2%.

For `O=C(N/N=C/c1ccco1)c1[nH]c2ccc(Br)cc2c1-c1ccccc1`, the growth was 8.9% (active).

Turning to `COC(=O)C(Cc1ccccc1)NS(=O)(=O)/N=C1\NC(=O)NC1=C(Cl)Cl` (configuration not stated), the growth is 4.3% (active).

As for `N#Cc1ccc(/C=N/NC(=O)c2[nH]c3ccc(Br)cc3c2-c2ccccc2)s1`, the growth is -7.36% (active).

On to `CCOc1ccc2nc(NC(=O)c3ccc(C(F)(F)F)cc3)sc2c1`, for which the growth was 100%.

Source of the values: PubChem BioAssay (NCI).
